# Test results from paper PMC4336329 (PLoS ONE, 2015).
# About 2,200 (0.71%) of roughly 310,000 compounds showed an effect of 50% or more. Effects have a minus sign here. The full list was thinned out, with strong results kept by preference.
# Target: human ether-à-go-go-related gene (hERG) potassium channel (human, UniProt Q12809)
# Test: primary screen, population patch clamp on CHO cells stably expressing hERG; higher = less effect of the substance
# human ether-à-go-go-related gene (hERG) potassium channel, sequence (Q12809 whole entry, looked up): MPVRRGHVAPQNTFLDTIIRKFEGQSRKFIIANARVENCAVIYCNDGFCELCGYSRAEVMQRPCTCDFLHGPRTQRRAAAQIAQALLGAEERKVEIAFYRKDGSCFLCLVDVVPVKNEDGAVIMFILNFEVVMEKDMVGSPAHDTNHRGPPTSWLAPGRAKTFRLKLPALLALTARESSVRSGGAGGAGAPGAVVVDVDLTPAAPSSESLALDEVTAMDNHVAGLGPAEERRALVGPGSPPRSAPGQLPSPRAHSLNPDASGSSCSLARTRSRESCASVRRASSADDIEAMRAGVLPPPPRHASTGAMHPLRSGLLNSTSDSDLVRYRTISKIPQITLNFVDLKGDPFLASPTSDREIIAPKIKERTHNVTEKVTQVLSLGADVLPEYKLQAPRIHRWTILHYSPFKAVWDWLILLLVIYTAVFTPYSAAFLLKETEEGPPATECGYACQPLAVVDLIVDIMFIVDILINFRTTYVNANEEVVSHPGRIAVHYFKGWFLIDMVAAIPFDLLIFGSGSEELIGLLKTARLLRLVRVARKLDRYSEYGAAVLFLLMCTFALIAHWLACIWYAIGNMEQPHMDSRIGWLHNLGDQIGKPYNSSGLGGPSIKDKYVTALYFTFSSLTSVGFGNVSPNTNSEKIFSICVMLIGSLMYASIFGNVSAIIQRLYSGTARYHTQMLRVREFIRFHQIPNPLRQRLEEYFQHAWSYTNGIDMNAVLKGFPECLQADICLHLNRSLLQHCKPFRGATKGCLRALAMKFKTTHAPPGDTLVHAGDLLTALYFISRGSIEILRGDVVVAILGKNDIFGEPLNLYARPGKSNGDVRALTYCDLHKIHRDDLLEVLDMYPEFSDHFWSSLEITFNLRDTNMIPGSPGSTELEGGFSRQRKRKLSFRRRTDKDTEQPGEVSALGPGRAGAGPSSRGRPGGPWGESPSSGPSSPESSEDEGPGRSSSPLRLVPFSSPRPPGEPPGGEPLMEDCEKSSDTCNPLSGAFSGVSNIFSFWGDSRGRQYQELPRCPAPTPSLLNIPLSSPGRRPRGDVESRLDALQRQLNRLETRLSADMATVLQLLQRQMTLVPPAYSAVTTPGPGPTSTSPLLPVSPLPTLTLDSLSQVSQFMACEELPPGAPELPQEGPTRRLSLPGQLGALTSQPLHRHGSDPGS
row,SMILES,"hERG current change (%, negative = inhibition) at 1uM [%]"
1,Cc1cc(C)nc(SCc2nnc(SCC(N)=O)n2Cc2ccco2)n1,-3.7
2,COc1ccc(NC(=O)CSc2nnc(Cn3cnc([N+](=O)[O-])n3)n2C)cc1,12.5
3,Cc1cccc(S(=O)(=O)Nc2ccc(-c3ccc4nncn4n3)cc2)c1,-85.6
4,c1ccc(Cn2ncc3ccccc32)cc1,10.6
5,CCOc1ccc(N(CC(=O)Nc2ccc(F)c(F)c2)S(=O)(=O)c2c(C)noc2C)cc1,2.37
6,CN(C)CCCN1C(=O)CSC1c1ccc([N+](=O)[O-])cc1.Cl (stereo not shown),-11.4
7,COc1ccc(Cn2nnnc2C(c2ccc(F)cc2)N2CCN(C3CCCC3)CC2)cc1 (stereo not shown),-15
8,O=C(CCN1C(=O)/C(=C/c2ccc(F)cc2)SC1=S)NNC(=O)c1cccnc1,1.06
9,O=C(CC1OC(=O)c2ccccc21)Nc1cc(Cl)ccc1N1CCCC1 (stereo not shown),8.82
10,C#CCOCCOCCOCCNc1nc(N2CCN(C(=O)[C@H](Cc3ccc(O)cc3)n3cc([C@@H](N)C(C)CC)nn3)CC2)nc(N2CCN(C(=O)[C@H](CCCCN)n3cc([C@@H](N)CO)nn3)CC2)n1.Cl (stereo partly shown),12.4
11,Cc1ccc2c(c1)C1CN(C)CCC1N2C(=O)c1ccccc1NS(=O)(=O)c1ccc(F)cc1 (stereo not shown),11.8
12,O=C(c1ccccc1)c1ccc2c(c1)OCCOCCOCCO2,8.88
13,N=c1c2c(-c3ccccc3)c(-c3ccccc3)oc2ncn1Cc1ccco1,9.94
14,COc1ccc(NC(=O)NCCCN2CCC(Cc3ccccc3)CC2)cc1,-82.2
15,CCOc1ccccc1CN1CCN(Cc2nc3ccccc3s2)CC1CCO (stereo not shown),-67.7
16,COc1ccc(-c2noc(CCC(=O)NCCCN3CCC(Cc4ccccc4)CC3)n2)cc1,-84.9
17,COc1ccc(/C=N/NC(=O)c2ccccc2)cc1CN1CCN(c2ccc(F)cc2)CC1,-62.1
18,CCOc1ccc(CN(C)C(C)C(=O)NCCc2ccc(F)cc2)cc1 (stereo not shown),-57.1
19,COc1ccccc1C(=O)Nc1ccnn1C1CCN(CCC(C)c2ccc(C)o2)CC1 (stereo not shown),-88.2
20,CCC(C(=O)N1CCN(Cc2ccc3c(c2)OCO3)CC1)n1c(=O)[nH]c2ccccc2c1=O (stereo not shown),-8.55
21,O=C(c1ccc(Cl)cc1)C1CCCN(Cc2ccc3nonc3c2)C1 (stereo not shown),0.831
22,OC(COc1cccc2ccccc12)CN1CCCC1 (stereo not shown),-1.17

row,SMILES,"hERG current change (%, negative = inhibition) at 1uM [%]"
1,Cl.O=[N+]([O-])c1ccc(OCC(O)CNC2CCCC2)cc1 (stereo not shown),-30.3
2,O=C(NC1CC2CCCC(C1)N2Cc1cccs1)N1CCOCC1 (stereo not shown),3.19
3,Cc1ccc2c(CN3CCC(C)CC3)cc(=O)oc2c1,-1.03
4,Cc1cc2c(NC3CCCCC3)ncnc2s1.Cl,12
5,COc1ccc(/C=C/CN2CCN(CCc3ccccc3)C(CCO)C2)cc1 (stereo not shown),-61.7
6,CCCCCCn1c(CN2CCN(Cc3ccccc3)CC2)nc2c1c(=O)n(C)c(=O)n2C,-47.2
7,COC(=O)c1ccc(CS(=O)(=O)c2ccccc2C)o1,2.66
8,CCCCCn1c2c(c(=N)c3ccccc31)CCC2.I,-61.5
9,CC(C)(C)n1nc2c(c1NC(=O)c1ccc(C(F)(F)F)cc1)CS(=O)(=O)C2,-9.67
10,Cn1c(C(=O)c2ccccc2[N+](=O)[O-])nc2ccccc21,-9.27
11,Cc1ccc2[nH]c3c(=O)n(CCN4CCNCC4)cnc3c2c1,18.5
12,Cc1cc2nc(C3CCN(Cc4nnnn4Cc4ccccc4)CC3)[nH]c2cc1C,-50.7
13,CCCn1c(=N)c(C(=O)NCc2ccc3c(c2)OCO3)cc2c(=O)n3cccc(C)c3nc21,-67.3
14,COCCCn1c(=NC(=O)c2ccccc2)c(C#N)cc2c(=O)n3cccc(C)c3nc21,-49
15,CC(C)C(=O)N1CCN(c2ccccc2NC(=O)Cc2ccc(Cl)cc2)CC1,-38.9
16,Cc1ccc(C(=O)N/C(=C/c2ccc(-c3cccc([N+](=O)[O-])c3)o2)C(=O)NCCCN(C)C)cc1,-73.3
17,COc1ccc(Cl)cc1N/C(N)=N/c1nc(C)cc(=O)[nH]1,12.3
18,CCO/C=C/C(O)(CNC(=O)COc1ccccc1F)C(F)(F)F (stereo not shown),19.8
19,Cn1cnnc1SCC(=O)NCc1cccc(C(F)(F)F)c1,24.1
20,CC(C)S(=O)(=O)N1CCN(c2ccnc3cc(Cl)ccc23)CC1,-55.2
21,Cc1cc(C)cc(N2CC(O)Cn3c2nc2c3c(=O)[nH]c(=O)n2C)c1 (stereo not shown),9.84
22,CCOc1cc(C2c3c(n[nH]c3C)C(=O)N2c2ccc(Br)cc2)ccc1O (stereo not shown),10.8

row,SMILES,"hERG current change (%, negative = inhibition) at 1uM [%]"
1,COc1ccccc1NC(=O)/C=C1\SCC(=O)N1C,2.4
2,CCOC(=O)N1CCc2c(sc(NC(=O)CN3CCN(C)CC3)c2C(=O)Nc2ccccc2)C1,-85.6
3,CCOc1ccc(NS(=O)(=O)c2ccc(C(=O)NCC3(N(C)C)CCCCC3)cc2)cc1,6.85
4,COc1ccccc1/C=C/CN1CCC(n2nccc2NC(=O)CCc2ccccc2)CC1,-24.8
5,CCOc1ccc(Nc2ncnc3c2cnn3Cc2ccccc2)cc1,8.72
6,Cc1cccc(OCC(=O)Nc2ccncc2)c1,6.41
7,Cc1cccc(NC(=S)Nn2cnnc2)c1C,10.9
8,Cc1nc2ccccn2c1CN(C)C(=O)C1CCC(=O)N(CCc2cccc(F)c2)C1 (stereo not shown),-10.4
9,Cl.Clc1cccc(CN2C3=NCCCN3c3ccccc32)c1,-46.2
10,COc1cccc(-c2noc(CCC(=O)NC3CCCCC3)n2)c1,0.894
11,COc1ccc2[nH]c(C)c(CCN(Cc3cccs3)C(=S)Nc3ccccc3)c2c1,6.37
12,CCN(CC)CCCN(C(=O)c1ccco1)c1nc(-c2ccc(Cl)cc2)cs1.Cl,-25.5
13,ON1C2CCCCC2N(O)C1c1c(F)c(F)c(F)c(F)c1F (stereo not shown),17.7
14,CCOc1ccccc1NC(=O)CSc1nnc(Cc2cccn2C)n1-c1ccc(F)cc1,-8.2
15,CSc1ccc(NC(=O)NCCCN2CCC(Cc3ccccc3)CC2)cc1,-76
16,OCCC1CN(Cc2nc(-c3ccccc3)cs2)CCN1Cc1ccc(F)cc1 (stereo not shown),-47.1
17,CCN(CC)CCCNC(=O)c1c(O)c2ccccc2n(Cc2ccccc2)c1=O.Cl,-12.3
18,O=C(Nc1ccnn1C1CCN(C/C=C/c2ccccc2)CC1)C1CCCC1,-78.4
19,COc1ccc(C(=O)NC2CC3CCCC(C2)N3Cc2ccccc2)cc1 (stereo not shown),-15.7
20,O=C(Cn1cnc(S(=O)(=O)N2CCCC2)c1)Nc1cccc(F)c1,14.4
21,Cc1cc(NCCN2CCOCC2)c2ccc3ccccc3c2n1,-58.3
22,COc1ccc(-n2c(=O)c3c4c(sc3n3c(=S)[nH]nc23)CCC4)cc1,9.01

row,SMILES,"hERG current change (%, negative = inhibition) at 1uM [%]"
1,CN1CCN(c2ccc([N+](=O)[O-])cc2NC(=O)c2cccs2)CC1,-14.2
2,Cc1ccc(/C=N\NC(=O)CCc2n[nH]c(=O)[nH]c2=O)o1,10.9
3,Cc1nn2c(NCCOCCO)c3c(nc2c1-c1ccccc1)CCCC3,-75.3
4,CN(Cc1ccccc1)C(=O)CCc1ccccc1,13.8
5,C=CCn1cc(CN2CCC(C(=O)Nc3cccc(-c4cccc(Cl)c4)c3)CC2)c(C)n1,-30
6,COc1cccc2c1OCC(CN1CCN(Cc3ccccc3F)C(CCO)C1)=C2 (stereo not shown),12
7,COc1ccccc1NC(=O)Nc1ccc(N2CCOCC2)cc1,10.4
8,CCC(NS(=O)(=O)c1ccc(C)cc1)C(=O)N1CCOCCOCCOCC1 (stereo not shown),20.3
9,COc1cc(NC(=O)CCS(=O)(=O)c2ccc3nc(C)sc3c2)cc(OC)c1OC,15.8
10,COc1ccc(CCNC(=O)c2cc3c(=O)n4ccccc4nc3n(C3CCCCC3)c2=N)cc1OC,-61.9
11,Cc1oc(-c2ccccc2Cl)nc1CN1CCCN(C(=O)c2ccco2)CC1,-21.4
12,COc1cc(-c2nc3cnccc3n2C)cc(OC)c1OC,2.44
13,COc1cccc(CC2(CO)CCCN(Cc3cn[nH]c3-c3ccc(F)cc3)C2)c1 (stereo not shown),6.39
14,CS(=O)(=O)N(Cc1cccc(CN(C(C(=O)O)c2ccccc2)S(C)(=O)=O)c1)C(C(=O)O)c1ccccc1 (stereo not shown),16.9
15,FC(F)(F)c1ccncc1-c1nnc(C2CCCCC2)o1,15.5
16,O=c1[nH]c(=O)n(CCC2=CCCCC2)c(O)c1C=NCc1cccnc1,9.06
17,Cc1ccc(NC(=O)CN2C(=O)CCSc3ccc(S(=O)(=O)N4CCCC4)cc32)cc1,19
18,COC(=O)c1sccc1-n1cccc1C(=O)N1CCOCC1,-11.6
19,COC(=O)c1ccc(NC(=O)c2cc[n+]([O-])cc2)cc1,10.9
20,Cc1nnsc1C(=O)NNC(=O)c1cccc2ccccc12,9.5
21,CN(C)S(=O)(=O)N1CCN(c2ccccc2)CC1,-0.132
22,CC(C)CN(C(=O)CSc1nnc2ccccn12)C1CCS(=O)(=O)C1 (stereo not shown),8.69
